What follows are compounds tested on LOC_OS01G67340-cb003 (assay: thermal shift delta Tm vs DMSO control; higher = stronger stabilization (binding)). Conditions: 12.5 µM; protein concentration 2 µM.
Method in brief: (§1)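 Purified, E. coli-expressed rice kinase domain constructs were tested by differential scanning fluorimetry in 96-well plates: 19.5 μl of 2 μM kinase in 100 mM potassium phosphate pH 7.5, 150 mM NaCl, 10% glycerol, 5 × SYPRO Orange, plus compound in DMSO. Fluorescence was read from 25°C to 95°C at 0.05°C/s. Melting temperatures came from Boltzmann fits, and the shift is the triplicate mean relative to protein with DMSO alone.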

SMILES | thermal shift delta Tm [°C]
COc1ccc(S(=O)(=O)N(CCO)c2ccccc2CN(C)C/C=C/c2ccc(Cl)cc2)cc1 [KN-93 Phosphate] | 0.92
CN(C[C@@H]1COCCO1)S(=O)(=O)Nc1ccc2ccc3ncc(-c4cnn(C)c4)cc3c(=O)c2c1 | 0.51
COc1ccc(CCNCc2ccc(OCc3ccc(Cl)nc3)c(OC)c2)cc1OC | 0.24
Clc1ccc(C2(c3ccc(-c4cn[nH]c4)cc3)CCNCC2)cc1 | -0.1
CN(C)Cc1cccc(N/C(=C2\C(=O)Nc3cc(C(N)=O)ccc32)c2ccccc2)c1 | 0.19
CC[C@H](CO)Nc1nc(NCc2ccccc2)c2ncn(C(C)C)c2n1 [Roscovitine (Seliciclib,CYC202)] | -0.54
Cc1cc(Nc2cc(N3CCN(C)CC3)nc(/C=C/c3ccccc3)n2)n[nH]1 | 0.51

These compounds were tested on LOC_OS01G70970-cb002 in the same assay as above. Conditions: 12.5 µM; protein concentration 2 µM.
Method in brief: as §1

SMILES | thermal shift delta Tm [°C]
CCOc1cc2ncc(C#N)c(Nc3ccc(OCc4ccccn4)c(Cl)c3)c2cc1NC(=O)/C=C/CN(C)C [Neratinib (HKI-272)] | 0.3
COc1cc2nccc(Oc3ccc(NC(=O)Nc4cc(C)on4)c(Cl)c3)c2cc1OC [Tivozanib (AV-951)] | 0.66
O=C1NC(=O)C(c2ccccc2[N+](=O)[O-])=C1Nc1ccc(O)c(Cl)c1 | 0.12
Cc1c(C(=O)N2CCOc3ccc(-c4ccc(N)nc4)cc3C2)ccc(S(C)(=O)=O)c1F | 0.48
Cn1nccc1Nc1nccc(-c2ccn([C@H](CO)c3ccc(Cl)c(F)c3)c(=O)c2)n1 | 0.22
COc1cc2c(N3CCN(C(=O)Nc4ccc(OC(C)C)cc4)CC3)ncnc2cc1OCCCN1CCCCC1 [Tandutinib (MLN518)] | -0.15
C[C@@H]1COCCN1c1cc(=O)n2c(n1)N(Cc1cncc(Cl)c1)[C@H](C(F)(F)F)CC2 | 0.33
COc1ccc(F)c(F)c1C(=O)c1cnc(NC2CCN(S(C)(=O)=O)CC2)nc1N | 0.03
O=C(NCc1ccccc1)c1csc(Nc2ccncn2)n1 [Thiazovivin] | 0.09
CCN(CC)CCCCNc1ncc2cc(-c3cc(OC)cc(OC)c3)c(NC(=O)NC(C)(C)C)nc2n1 | 0.05
O=c1cc(N2CCOCC2)oc2c(-c3ccc4c(c3)OCCO4)csc12 | 0.12
Nc1ccc(C(=O)Nc2cccc(-c3nc(N4CCOCC4)c4oc5ncccc5c4n3)c2)cn1 | 0.23
O=C(NC[C@H](O)CO)c1ccncc1Nc1ccc(I)cc1F | 0.16
CCOc1cc2ncc(C#N)c(Nc3ccc(F)c(Cl)c3)c2cc1NC(=O)/C=C/CN(C)C [Pelitinib (EKB-569)] | 0.22
COc1cc2ncnc(Nc3ccc(Cl)cc3F)c2cc1OC | 0.2
Cc1cc(Nc2ncnc3ccc(NC4=NC(C)(C)CO4)cc23)ccc1Oc1ccn2ncnc2c1 [Irbinitinib (ARRY-380, ONT-380)] | -0.85
CC1(C)CNc2cc(NC(=O)c3cccnc3NCc3ccncc3)ccc21 [Motesanib Diphosphate (AMG-706)] | 0.75
COC(=O)Nc1ccc(-c2nc(N3CCOCC3)c3cnn(C4CCN(C(=O)OC)CC4)c3n2)cc1 | 0.2
COc1cc(C(=O)N2CCC(N3CCN(C)CC3)CC2)ccc1Nc1ncc2c(n1)N(C)c1ccccc1C(=O)N2C | 0.15
C=C(C)[C@@H]1CC[C@]2(C)CC[C@]3(C)[C@H](CC[C@@H]4[C@@]5(C)CC[C@H](O)C(C)(C)[C@@H]5CC[C@]43C)[C@@H]12 [Lupeol] | -0.32
Oc1cccc(-c2nc(N3CCOCC3)c3oc4ncccc4c3n2)c1 | 0.33
CCn1c(N)c(C(=O)NC)c(=O)c2ccc(C#CC(C)(O)COC)nc21 (stereo unspecified) | 1.97
CCOc1cc(C(=O)N2CCC(N3CCN(C)CC3)CC2)ccc1Nc1ncc2c(n1)N(C1CCCC1)c1ccccc1C(=O)N2C | 0.05
Cc1ccc(NC(=O)c2cccc(C(C)(C)C#N)c2)cc1Nc1ccc2ncn(C)c(=O)c2c1 | 0.4
Nc1ccc(-c2ccc3ncc4ccc(=O)n(-c5cccc(C(F)(F)F)c5)c4c3c2)cn1 [Torin 2] | 0.87
CCN(CC)CCCC(C)Nc1ccnc2cc(Cl)ccc12 (stereo unspecified) [Chloroquine Phosphate] | -0.07
C[C@@H](N)[C@H]1CC[C@H](C(=O)Nc2ccncc2)CC1 | 0.52
COc1cc(N2CCC(N(C)C)CC2)ccc1Nc1ncc(Cl)c(Nc2ccccc2P(C)(C)=O)n1 | 4.81
CCCS(=O)(=O)Nc1ccc(F)c(C(=O)c2c[nH]c3ncc(-c4ccc(Cl)cc4)cc23)c1F [Vemurafenib (PLX4032, RG7204)] | 3.78
